# Legend:
# Assay in all cases: pooled miR-30 sensor sort-seq; sequence = guide strand
# Settings in all cases: shRNA
# [1] = target: EPHX1
# [2] = target: EPHX2
# [3] = target: ETFB
# [4] = target: FAM162A
# [5] = target: FAM151A
# [6] = target: FAM154A
# [7] = target: FAM151B
# [8] = target: FAM178A
# [9] = target: FAM22F
# [10] = target: FAM73A
# [11] = target: FAN1
# [12] = target: FBXL3
# [13] = target: FBXW9
# [14] = target: FCF1
# [15] = target: FBXO8
# [16] = target: FBXO43
# [17] = target: FGA
# [18] = target: FGF1
sequence,measurement,setting,value
TTGTAAAAGATCCTGGCGGTGG,sensor-assay potency score (higher = more potent),[1],-0.0602
TGGTTCTTGGAAGTAGAGCTGG,sensor-assay potency score (higher = more potent),[2],-0.725
TTGGAGTTGAAGCCATAGTGGA,sensor-assay potency score (higher = more potent),[1],-0.99
AACTTCTCTAGAATATAGGCAG,sensor-assay potency score (higher = more potent),[1],-0.342
TCCAAGAATACCAACTCTCGGG,sensor-assay potency score (higher = more potent),[2],-1.01
ATCAGCTTGTAAAAGATCCTGG,sensor-assay potency score (higher = more potent),[1],-0.191
AAAGTTTCCTCTTTGTCCCGGG,sensor-assay potency score (higher = more potent),[1],0.0687
AAAACTCGTAGAAAGAGCCGGG,sensor-assay potency score (higher = more potent),[1],0.199
TCATCTGACGTTTCCACCTTGA,sensor-assay potency score (higher = more potent),[1],-0.126
TTTCTGGAAAGCATCATTCAGA,sensor-assay potency score (higher = more potent),[2],-0.533
TAAAACTCGTAGAAAGAGCCGG,sensor-assay potency score (higher = more potent),[1],-0.339
TCGTCCAGGGAGAACTTCCTTT,sensor-assay potency score (higher = more potent),[1],-1.04
TTAGAGGACCTCTGAAACCAGA,sensor-assay potency score (higher = more potent),[2],-0.75
TCGCTTGCTCTGAAGAGGCTTT,sensor-assay potency score (higher = more potent),[2],-0.734
TTGTCCCGGGAGATGAACCAGT,sensor-assay potency score (higher = more potent),[1],-1.24
TAGTGAATCCTTTCTTCCTGAG,sensor-assay potency score (higher = more potent),[2],-0.285
TTGGTCAGCAGGTCGTCCAGGG,sensor-assay potency score (higher = more potent),[1],-0.558
TCATGCTTCTGGGTCATCCAGC,sensor-assay potency score (higher = more potent),[1],-0.602
TTTTATGGAGAAATTCTTGGGG,sensor-assay potency score (higher = more potent),[2],0.765
TTCAATCTTAGTCTTGAAGTGA,sensor-assay potency score (higher = more potent),[1],-0.0669
TTCTTGGAAGTAGAGCTGGTAA,sensor-assay potency score (higher = more potent),[2],-0.749
TCCCGCTCCACTTTCAACTTGT,sensor-assay potency score (higher = more potent),[3],-0.247
TCAGCTGTCACCACAGCTGGCA,sensor-assay potency score (higher = more potent),[3],-0.558
TTCACTCGCATCTTGTTCTTTG,sensor-assay potency score (higher = more potent),[4],-0.205
TTTGCCTTCCTCTGTCAGCTGC,sensor-assay potency score (higher = more potent),[5],0.237
TTGTAGTCATCCTTGGTGGTGG,sensor-assay potency score (higher = more potent),[6],0.0888
TTAGCTGCATGATACCAGGTGA,sensor-assay potency score (higher = more potent),[7],-0.378
TTGTCCAACAAATAATTCTCAG,sensor-assay potency score (higher = more potent),[6],-0.941
ATAACCTAAAACAGCTTCCTGC,sensor-assay potency score (higher = more potent),[4],-0.549
TTAAAGTCTCGTGTCTTTGGGC,sensor-assay potency score (higher = more potent),[4],0.109
TTTTATGGGGTAATCGTCCTGG,sensor-assay potency score (higher = more potent),[6],0.26
TAAAACAGCTTCCTGCTGCCAG,sensor-assay potency score (higher = more potent),[4],-0.369
TTGTTTTTTGTCATTTTAGGGA,sensor-assay potency score (higher = more potent),[6],-0.361
TAGCCTGTAGTAGACTCGGGTC,sensor-assay potency score (higher = more potent),[5],-0.281
TAGCATATCTGTGAGCAGCTGT,sensor-assay potency score (higher = more potent),[5],0.652
AAGCTTGGTACTTATCTCGAAA,sensor-assay potency score (higher = more potent),[6],-0.971
TAGTTCTCGGTATATTCGGAGA,sensor-assay potency score (higher = more potent),[6],-1.23
TTTGATTTCTTTAACAGCCAAA,sensor-assay potency score (higher = more potent),[7],-1.02
TTGGCTTGAAGGACTCTCTGGG,sensor-assay potency score (higher = more potent),[6],0.798
TTTGTATATCCTGTGACCCAAA,sensor-assay potency score (higher = more potent),[6],-1.34
AAAGATGTCATAGTAGACTTGG,sensor-assay potency score (higher = more potent),[5],0.264
TTTTCCAGTCCAAATAGTCAGG,sensor-assay potency score (higher = more potent),[7],-1.41
TTTTTGAAGCGACCTGACCATA,sensor-assay potency score (higher = more potent),[4],-1.33
TAACCATGAAGATGCATCCTAC,sensor-assay potency score (higher = more potent),[4],-0.864
TAGAGTATTATCACTGTTTGTT,sensor-assay potency score (higher = more potent),[7],0.198
TATGAAACCAAAACACAGGAAA,sensor-assay potency score (higher = more potent),[7],-1.05
TACAACTGCCAGACTTTTGAAA,sensor-assay potency score (higher = more potent),[7],-0.597
TTAATCTGAAGTGCAGGTCGGC,sensor-assay potency score (higher = more potent),[6],-0.481
ATAGCTGATCTTCACTCGCATC,sensor-assay potency score (higher = more potent),[4],-1.3
TAGATAGCTGATCTTCACTCGC,sensor-assay potency score (higher = more potent),[4],0.225
TCTTCTGCTGTAATCTGGCTAT,sensor-assay potency score (higher = more potent),[7],-0.597
TAATGTAAAGTAAATCTTCAAC,sensor-assay potency score (higher = more potent),[7],-0.985
TTCTACATTGACGTCAGCCTCC,sensor-assay potency score (higher = more potent),[5],-0.0868
TAATCTGAAGTGCAGGTCGGCA,sensor-assay potency score (higher = more potent),[6],-1.32
TTGAAATCCAGCTTGATGCCTT,sensor-assay potency score (higher = more potent),[7],0.157
TATTTTCACTCCAAGATCCTGG,sensor-assay potency score (higher = more potent),[7],-0.051
TTCTACAGCAGAAATACGGAAA,sensor-assay potency score (higher = more potent),[4],-0.939
TTTGCATCTATTACTTTGCTAT,sensor-assay potency score (higher = more potent),[7],-0.561
TCACATAACCTAAAACAGCTTC,sensor-assay potency score (higher = more potent),[4],-0.389
TATTGCTTTTCATAACTTCAGT,sensor-assay potency score (higher = more potent),[7],-0.677
ATGACCACCACAGACACACAGG,sensor-assay potency score (higher = more potent),[5],-1.21
TTAGTCACATCCTCCAAGGGGA,sensor-assay potency score (higher = more potent),[6],0.0144
TTATCTCGAAACTCAGTGGTGT,sensor-assay potency score (higher = more potent),[6],0.244
TCATCTTCCTTTTTGAAGCGAC,sensor-assay potency score (higher = more potent),[4],-0.679
TTAGAGATGAGGAAACATCTCT,sensor-assay potency score (higher = more potent),[4],0.0745
TGAATGAATAGTGACTTCCTTC,sensor-assay potency score (higher = more potent),[8],-0.297
TATACCATGATCTTCATGGTGC,sensor-assay potency score (higher = more potent),[8],0.577
TTTCTGAGCAGATGGAGACTGA,sensor-assay potency score (higher = more potent),[9],-0.731
AAGGACTTGAGTCCAACCTGGC,sensor-assay potency score (higher = more potent),[9],-0.389
TGTACTTGAATAGCGCACCTTC,sensor-assay potency score (higher = more potent),[10],0.381
TATCTTTATCAATATCATCAGC,sensor-assay potency score (higher = more potent),[10],-1.22
TAACTAGGAAACTCCATTCGGC,sensor-assay potency score (higher = more potent),[11],-0.0842
TACTGGAGTATCATCTATCTTA,sensor-assay potency score (higher = more potent),[12],-0.0234
TTGCACACACTACTAGTTCAAC,sensor-assay potency score (higher = more potent),[12],-1.05
TTCTCTTCCACCACTGGGTAGG,sensor-assay potency score (higher = more potent),[13],-0.729
TTAGGTTTTAATCTATCCTTTT,sensor-assay potency score (higher = more potent),[14],-0.692
TTCACTGTGCTGTCCCAGGAGC,sensor-assay potency score (higher = more potent),[13],-1.05
TTCATCAAGATAGATTCTCAGT,sensor-assay potency score (higher = more potent),[15],-0.522
TTCAGCCATTACACAATCGGTT,sensor-assay potency score (higher = more potent),[14],-0.926
TTAGTCTGAAGTAAAAACTGAA,sensor-assay potency score (higher = more potent),[15],-0.599
TTCATCATTCGCAAGGTCCTGC,sensor-assay potency score (higher = more potent),[15],0.558
TTCCTTTGGCGAATCATCCAGG,sensor-assay potency score (higher = more potent),[15],-0.484
TTGTACAGAAGATAAACTTTGC,sensor-assay potency score (higher = more potent),[15],-0.385
TTCTTGAAAAGAACCCTCCTGG,sensor-assay potency score (higher = more potent),[16],0.0426
TTCGCTCTCAACTGAGAGCGGG,sensor-assay potency score (higher = more potent),[13],-0.823
TAACAGAAGAGCTTGCTAGAGG,sensor-assay potency score (higher = more potent),[16],-0.36
TTTATCATTCGTTAACAGCTGT,sensor-assay potency score (higher = more potent),[15],0.355
TTTAGGTTTTAATCTATCCTTT,sensor-assay potency score (higher = more potent),[14],-0.181
TACTATTTCGCTTAGTGCCTAA,sensor-assay potency score (higher = more potent),[13],-0.65
TCATCCAAGACATCTCTCCTTT,sensor-assay potency score (higher = more potent),[15],0.239
TAATTCTGTTAAGATGTCCAGT,sensor-assay potency score (higher = more potent),[16],-0.342
TTGACGTTGCGATCTCGGGAGC,sensor-assay potency score (higher = more potent),[13],-1.12
TGTGTGTACATGGTAATCGTTC,sensor-assay potency score (higher = more potent),[14],-0.765
TTGCTTTTCATGAACAGCTCAT,sensor-assay potency score (higher = more potent),[16],-0.219
TATCTCGCCGAACTGCTGCCCA,sensor-assay potency score (higher = more potent),[13],-0.658
TAGCACAGTACATAGACAGCAT,sensor-assay potency score (higher = more potent),[15],0.733
TTTTAGGTTTTAATCTATCCTT,sensor-assay potency score (higher = more potent),[14],-0.595
TCTGAGACTAAGCATTCGCTTC,sensor-assay potency score (higher = more potent),[14],-1.06
TTATATTGGAAAAATAAGCAGG,sensor-assay potency score (higher = more potent),[14],-0.37
TTATGCTGAGTTACTCTCTGTA,sensor-assay potency score (higher = more potent),[14],0.221
TAGGCTACAATCATCTTTGGAA,sensor-assay potency score (higher = more potent),[16],0.408
TTGCTCGCAGCCATTCTCCTGC,sensor-assay potency score (higher = more potent),[15],-0.359
TTTATCTTGAACAACAATTTCA,sensor-assay potency score (higher = more potent),[16],-0.614
TCGCTTAGTGCCTAAGGTCTTG,sensor-assay potency score (higher = more potent),[13],-0.92
TCGTAGATGGTCACCTTCTTGT,sensor-assay potency score (higher = more potent),[13],-0.618
TTCTTCTCTTCCACCACTGGGT,sensor-assay potency score (higher = more potent),[13],-0.376
TCGCTCTCAACTGAGAGCGGGG,sensor-assay potency score (higher = more potent),[13],-1.29
TTTTAATCTATCCTTTTCTTTA,sensor-assay potency score (higher = more potent),[14],-1.02
TTCATGGTCGCATACTTCCTTG,sensor-assay potency score (higher = more potent),[14],-1.25
TTCCTTTGTGTGTACATGGTAA,sensor-assay potency score (higher = more potent),[14],-0.531
TAAGGTCTTGATCAGAACCTGG,sensor-assay potency score (higher = more potent),[13],-0.161
TAGATGGTCACCTTCTTGTCAT,sensor-assay potency score (higher = more potent),[13],-0.453
TAGGACAAGATGGTAAAGCTTA,sensor-assay potency score (higher = more potent),[15],-0.15
TTGCTCACTGTAGCCTTCTTGT,sensor-assay potency score (higher = more potent),[15],-1.19
TTGGGGAACTTCTCTTTCCTTT,sensor-assay potency score (higher = more potent),[14],-0.569
TCAAAGACTAATATGTCTCAGG,sensor-assay potency score (higher = more potent),[17],-0.257
TATATAGGTGTTGTAATGGTTC,sensor-assay potency score (higher = more potent),[18],-0.522
TAATGGTTCTCCTCCAGCCTTT,sensor-assay potency score (higher = more potent),[18],-0.798
TAGACTTCTGCACAGTTCTCTT,sensor-assay potency score (higher = more potent),[17],-0.561
TGGGCTTCTTGTAATTCCCTGG,sensor-assay potency score (higher = more potent),[18],-0.134

# Reference: the OligoGym collection
